According to PubChem BioAssay (NCI):
The panel holds about 83,000 compounds, 20% with a hit somewhere; the sample as a whole holds those more often.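 Compound tested at a single concentration for 48 hours in 96-well plates; a percent growth value below 10 was scored as active.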 Calls of active or inactive are those of the source.

Tests used:
Experiment in all cases: NCI-60 one-dose screen, 48 h (100 = growth as untreated, 0 = no growth, -100 = all killed)
Conditions in all cases: 10 µM unless noted
DU-145 prostate = tested on: DU-145 prostate
K-562 leukemia = tested on: K-562 leukemia
MALME-3M melanoma = tested on: MALME-3M melanoma
MDA-MB-231 breast = tested on: MDA-MB-231 breast
RXF 393 renal = tested on: RXF 393 renal
SF-268 CNS = tested on: SF-268 CNS
SF-295 CNS = tested on: SF-295 CNS
SF-539 CNS = tested on: SF-539 CNS
UACC-257 melanoma = tested on: UACC-257 melanoma
M14 melanoma = tested on: M14 melanoma
HCT-15 colon = tested on: HCT-15 colon
HT29 colon = tested on: HT29 colon
SNB-75 CNS = tested on: SNB-75 CNS
SNB-19 CNS = tested on: SNB-19 CNS
U251 CNS = tested on: U251 CNS
PC-3 prostate = tested on: PC-3 prostate
SK-MEL-5 melanoma = tested on: SK-MEL-5 melanoma
UACC-62 melanoma = tested on: UACC-62 melanoma
LOX IMVI melanoma = tested on: LOX IMVI melanoma
SK-MEL-28 melanoma = tested on: SK-MEL-28 melanoma

Measured: growth

COc1cc2c(cc1OCCCN1CCN(CCCOc3cc4c(cc3OC)C(=O)N3CCC[C@H]3C=N4)CC1)C=CC(C)(C)O2
active: DU-145 prostate -100% | K-562 leukemia -35.8% | MALME-3M melanoma -89.1% | MDA-MB-231 breast -81.9% | RXF 393 renal -92% | SF-268 CNS -91.9% | SF-295 CNS -59.2% | SF-539 CNS -100% | UACC-257 melanoma -62.4% | M14 melanoma -74.2% | HCT-15 colon -98% | HT29 colon -100% | SNB-75 CNS -98.2% | SNB-19 CNS -94.6% | U251 CNS -98.5% | PC-3 prostate -75.3% | SK-MEL-5 melanoma -100% | UACC-62 melanoma 1.28% | LOX IMVI melanoma -98.6% | SK-MEL-28 melanoma -100%

CC(=O)n1nc(C(=O)OC(C)(C)c2ccccc2)c2ccccc21
inactive: DU-145 prostate 111% | K-562 leukemia 97% | MALME-3M melanoma 105% | MDA-MB-231 breast 85.4% | RXF 393 renal 92.2% | SF-268 CNS 99.2% | SF-295 CNS 93.1% | SF-539 CNS 97.7% | UACC-257 melanoma 89.5% | M14 melanoma 96.4% | HCT-15 colon 101% | HT29 colon 97.5% | SNB-75 CNS 80.8% | SNB-19 CNS 95.7% | U251 CNS 98.6% | PC-3 prostate 92.3% | SK-MEL-5 melanoma 96.9% | UACC-62 melanoma 93% | LOX IMVI melanoma 91.2% | SK-MEL-28 melanoma 90.4%

COc1ccc(C(=O)C/C(=C\c2ccc(Cl)cc2)C(=O)NCc2ccccc2)cc1
inactive: DU-145 prostate 103% | K-562 leukemia 62.4% | MALME-3M melanoma 79.8% | MDA-MB-231 breast 81.3% | RXF 393 renal 91.6% | SF-268 CNS 86.3% | SF-295 CNS 101% | SF-539 CNS 94.4% | UACC-257 melanoma 70.7% | M14 melanoma 94.8% | HCT-15 colon 47% | HT29 colon 82.1% | SNB-75 CNS 100% | SNB-19 CNS 85.5% | U251 CNS 70.6% | PC-3 prostate 56.4% | SK-MEL-5 melanoma 93.4% | UACC-62 melanoma 67.3% | LOX IMVI melanoma 77.9% | SK-MEL-28 melanoma 91.2%

O=C(O)c1cn(C2CC2)c2cc(N3CCN(C(=O)N(c4ccccc4)c4nc(-c5ccccc5)cs4)CC3)c(F)cc2c1=O
inactive: DU-145 prostate 15.4% | SF-268 CNS 19% | M14 melanoma 17.7% | SNB-19 CNS 15.7% | U251 CNS 12.6% | SK-MEL-28 melanoma 36.1%
active: K-562 leukemia 9.77% | MALME-3M melanoma 2.79% | MDA-MB-231 breast -48% | RXF 393 renal 8.65% | SF-295 CNS -0.773% | SF-539 CNS -7.39% | UACC-257 melanoma 1.71% | HCT-15 colon 6.28% | HT29 colon 4.23% | SNB-75 CNS -9.1% | PC-3 prostate 8.6% | SK-MEL-5 melanoma -61.3% | UACC-62 melanoma -4% | LOX IMVI melanoma -23.6%

O=C(NCCNc1nccc(Nc2ccc(S(=O)(=O)Nc3ccccn3)cc2)n1)c1cccc([N+](=O)[O-])c1
inactive: DU-145 prostate 109% | K-562 leukemia 92.9% | MALME-3M melanoma 108% | MDA-MB-231 breast 118% | RXF 393 renal 108% | SF-268 CNS 104% | SF-295 CNS 103% | SF-539 CNS 102% | UACC-257 melanoma 95.3% | M14 melanoma 101% | HCT-15 colon 105% | HT29 colon 90.6% | SNB-75 CNS 93.5% | SNB-19 CNS 112% | U251 CNS 97.6% | PC-3 prostate 94.2% | SK-MEL-5 melanoma 103% | UACC-62 melanoma 100% | LOX IMVI melanoma 101% | SK-MEL-28 melanoma 107%

COc1cccc(/C=C2\COc3ccc(O)c(O)c3C2=O)c1
active: DU-145 prostate 4.84% | MALME-3M melanoma -26.3% | MDA-MB-231 breast 0.944% | RXF 393 renal -18.7% | SF-268 CNS 5.27% | SF-539 CNS -54.7% | HCT-15 colon 1.4% | HT29 colon 8.58% | U251 CNS 3% | PC-3 prostate -10.5% | UACC-62 melanoma -6.3% | LOX IMVI melanoma -82.3%
inactive: K-562 leukemia 11.7% | SF-295 CNS 79.1% | UACC-257 melanoma 28.1% | M14 melanoma 26% | SNB-75 CNS 11.5% | SNB-19 CNS 35.4% | SK-MEL-5 melanoma 40.4% | SK-MEL-28 melanoma 32.1%

Nc1c(C(=O)Nc2ccncc2)sc2nc3c(cc12)C(O)CCC3 (stereo not given)
inactive: DU-145 prostate 96.8% | K-562 leukemia 88.7% | MALME-3M melanoma 118% | MDA-MB-231 breast 96.8% | RXF 393 renal 107% | SF-268 CNS 95.1% | SF-295 CNS 106% | SF-539 CNS 96.2% | UACC-257 melanoma 96.3% | M14 melanoma 114% | HCT-15 colon 86.3% | HT29 colon 85.4% | SNB-75 CNS 105% | SNB-19 CNS 95.4% | U251 CNS 91.6% | PC-3 prostate 94.6% | SK-MEL-5 melanoma 92.4% | UACC-62 melanoma 80% | LOX IMVI melanoma 105% | SK-MEL-28 melanoma 85.5%

CC(=O)O[C@@H]1C[C@]2(C(C)C)O[C@@]1(C)[C@@H]1CCC(C)=C1[C@@H]2OC(=O)/C=C/c1ccccc1
inactive: DU-145 prostate 101% | K-562 leukemia 81.7% | MALME-3M melanoma 86.4% | MDA-MB-231 breast 84.1% | RXF 393 renal 30.8% | SF-268 CNS 80.8% | SF-295 CNS 92.1% | SF-539 CNS 101% | UACC-257 melanoma 90.5% | M14 melanoma 93.6% | HCT-15 colon 87.2% | HT29 colon 74.8% | SNB-75 CNS 89.1% | SNB-19 CNS 102% | U251 CNS 91.2% | PC-3 prostate 56.5% | SK-MEL-5 melanoma 90.7% | UACC-62 melanoma 83.6% | LOX IMVI melanoma 83.3% | SK-MEL-28 melanoma 97.3%

COc1ccc(/C=C/C(=O)c2ccc(Nc3ccnc4cc(Cl)ccc34)cc2)cc1
inactive: DU-145 prostate 103% | K-562 leukemia 45% | MALME-3M melanoma 142% | MDA-MB-231 breast 80.7% | RXF 393 renal 13.5% | SF-268 CNS 100% | SF-295 CNS 77.4% | SF-539 CNS 86.8% | UACC-257 melanoma 102% | M14 melanoma 87.8% | HCT-15 colon 77.7% | HT29 colon 45% | SNB-75 CNS 102% | SNB-19 CNS 87.1% | U251 CNS 84.9% | PC-3 prostate 75% | SK-MEL-5 melanoma 67.8% | UACC-62 melanoma 92.3% | LOX IMVI melanoma 89.8% | SK-MEL-28 melanoma 118%

CCCCC1=C(P(=O)(O)O)N[C@H](C(=O)O)CS1
inactive: DU-145 prostate 104% | K-562 leukemia 93.1% | MALME-3M melanoma 96.3% | MDA-MB-231 breast 90.6% | RXF 393 renal 93.5% | SF-268 CNS 98.6% | SF-295 CNS 85.9% | SF-539 CNS 93.1% | UACC-257 melanoma 86.6% | M14 melanoma 92.7% | HCT-15 colon 87.9% | HT29 colon 95.3% | SNB-75 CNS 104% | SNB-19 CNS 89% | U251 CNS 94.2% | PC-3 prostate 90% | SK-MEL-5 melanoma 98.8% | UACC-62 melanoma 85.1% | LOX IMVI melanoma 92.4% | SK-MEL-28 melanoma 89.7%

NC(=O)c1ccc(-c2c3ccccc3cc3c2ccc2ccccc23)cc1
inactive: DU-145 prostate 53.3% | K-562 leukemia 14% | MALME-3M melanoma 54.7% | MDA-MB-231 breast 42.2% | RXF 393 renal 23% | SF-268 CNS 56% | SF-295 CNS 46.1% | SF-539 CNS 34.5% | UACC-257 melanoma 52.4% | M14 melanoma 14.9% | HCT-15 colon 28.3% | SNB-75 CNS 42.5% | SNB-19 CNS 60.9% | U251 CNS 42.5% | PC-3 prostate 54.4% | SK-MEL-5 melanoma 40.8% | UACC-62 melanoma 33.4% | LOX IMVI melanoma 33.3% | SK-MEL-28 melanoma 60%
active: HT29 colon -19.4%

CC(C)Cn1cnc2c(=O)[nH]c(N)nc21
inactive: DU-145 prostate 109% | K-562 leukemia 99.9% | MALME-3M melanoma 98.3% | MDA-MB-231 breast 114% | RXF 393 renal 94.4% | SF-268 CNS 106% | SF-295 CNS 99.2% | SF-539 CNS 104% | UACC-257 melanoma 84.1% | M14 melanoma 105% | HCT-15 colon 106% | HT29 colon 79.2% | SNB-75 CNS 84.4% | SNB-19 CNS 100% | U251 CNS 94.8% | PC-3 prostate 92.8% | SK-MEL-5 melanoma 98.9% | UACC-62 melanoma 103% | LOX IMVI melanoma 97.8% | SK-MEL-28 melanoma 115%

Cc1ccc(C(=O)c2ccc(CC(=O)N/N=C/c3ccccc3O)n2C)cc1
inactive: DU-145 prostate 89.6% | K-562 leukemia 84.2% | MALME-3M melanoma 91.4% | MDA-MB-231 breast 82.6% | RXF 393 renal 89.6% | SF-268 CNS 70.9% | SF-295 CNS 97.7% | SF-539 CNS 89.1% | UACC-257 melanoma 95.3% | M14 melanoma 82.9% | HCT-15 colon 43.5% | HT29 colon 101% | SNB-75 CNS 59.6% | SNB-19 CNS 79.3% | U251 CNS 76.2% | PC-3 prostate 86.8% | SK-MEL-5 melanoma 87.4% | UACC-62 melanoma 87.2% | LOX IMVI melanoma 58% | SK-MEL-28 melanoma 84.3%

CC1OC(n2c3ccccc3c3c4c(c5c6ccccc6[nH]c5c32)C(=O)N(CCN2CCCC2)C4=O)CC(O)C1O (stereo not given)
inactive: DU-145 prostate 30.2% | MALME-3M melanoma 72.3% | MDA-MB-231 breast 74.7% | RXF 393 renal 30.7% | SF-268 CNS 37% | SF-295 CNS 26.6% | SF-539 CNS 39.4% | UACC-257 melanoma 84.5% | M14 melanoma 38.6% | HCT-15 colon 10.7% | SNB-75 CNS 12.1% | SNB-19 CNS 35.1% | U251 CNS 37.9% | PC-3 prostate 33.2% | SK-MEL-5 melanoma 61.3% | UACC-62 melanoma 67.7% | LOX IMVI melanoma 25.3% | SK-MEL-28 melanoma 91.4%
active: K-562 leukemia 3.65% | HT29 colon -49.9%

CC(=O)Oc1ccc(/C(=C(\C)c2ccc(Cl)cc2)c2ccc(OCCN3CCCCC3)cc2)cc1
active: K-562 leukemia -47% | MALME-3M melanoma -6.44% | SF-295 CNS 9.07% | UACC-257 melanoma -34.9% | M14 melanoma -35.1% | HCT-15 colon -16.3% | HT29 colon -25.9% | LOX IMVI melanoma -65% | SK-MEL-28 melanoma -48.5%
inactive: DU-145 prostate 61.9% | MDA-MB-231 breast 50.8% | RXF 393 renal 29.3% | SF-268 CNS 58.6% | SF-539 CNS 28.2% | SNB-75 CNS 41.7% | SNB-19 CNS 42.2% | U251 CNS 18.3% | PC-3 prostate 28.1% | SK-MEL-5 melanoma 37.1% | UACC-62 melanoma 42.8%
